Source: ChEMBL document CHEMBL2218924, “A broad activity screen in support of a chemogenomic map for kinase signalling research and drug discovery” (Biochem J, 2013)

Columns and labels:
[1] = molecular target: Rho-associated protein kinase 2 (Homo sapiens) (UniProt O75116); conditions: at 1 µM
[2] = molecular target: Rho-associated protein kinase 2 (Homo sapiens) (UniProt O75116); conditions: at 10 µM
[3] = molecular target: Proto-oncogene tyrosine-protein kinase receptor Ret (Homo sapiens) (UniProt P07949); conditions: at 1 µM
Sequence of Proto-oncogene tyrosine-protein kinase receptor Ret (Homo sapiens) (P07949 whole entry): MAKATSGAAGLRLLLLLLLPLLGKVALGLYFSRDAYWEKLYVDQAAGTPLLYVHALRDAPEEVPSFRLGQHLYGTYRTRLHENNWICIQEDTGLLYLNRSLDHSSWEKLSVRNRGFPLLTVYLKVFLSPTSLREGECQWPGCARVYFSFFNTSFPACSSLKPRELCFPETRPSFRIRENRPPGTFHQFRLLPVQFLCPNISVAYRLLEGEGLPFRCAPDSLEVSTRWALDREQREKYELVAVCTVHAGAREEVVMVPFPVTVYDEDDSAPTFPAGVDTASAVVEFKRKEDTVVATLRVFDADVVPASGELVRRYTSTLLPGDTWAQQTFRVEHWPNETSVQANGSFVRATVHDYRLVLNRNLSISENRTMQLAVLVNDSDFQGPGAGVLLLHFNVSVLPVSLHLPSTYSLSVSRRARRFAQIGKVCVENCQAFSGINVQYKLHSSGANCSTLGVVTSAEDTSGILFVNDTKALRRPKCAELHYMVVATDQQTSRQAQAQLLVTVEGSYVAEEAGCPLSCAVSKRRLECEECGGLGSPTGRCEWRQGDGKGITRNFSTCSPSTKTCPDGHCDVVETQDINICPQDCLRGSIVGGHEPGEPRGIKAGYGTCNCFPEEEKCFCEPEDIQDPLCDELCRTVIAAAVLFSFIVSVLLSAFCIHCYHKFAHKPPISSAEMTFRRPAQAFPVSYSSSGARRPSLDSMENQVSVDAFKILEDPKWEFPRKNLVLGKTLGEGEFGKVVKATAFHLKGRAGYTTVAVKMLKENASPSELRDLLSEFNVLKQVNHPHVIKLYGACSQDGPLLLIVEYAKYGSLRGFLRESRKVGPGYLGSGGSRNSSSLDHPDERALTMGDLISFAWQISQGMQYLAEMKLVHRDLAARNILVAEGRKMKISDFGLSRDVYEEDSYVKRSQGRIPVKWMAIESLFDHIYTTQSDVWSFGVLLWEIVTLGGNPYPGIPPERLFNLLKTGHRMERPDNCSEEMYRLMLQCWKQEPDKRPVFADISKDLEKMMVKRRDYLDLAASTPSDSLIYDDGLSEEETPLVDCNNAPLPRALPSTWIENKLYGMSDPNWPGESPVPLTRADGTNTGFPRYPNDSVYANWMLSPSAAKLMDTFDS

[4] = molecular target: Macrophage-stimulating protein receptor (Homo sapiens) (UniProt Q04912); conditions: at 1 µM
Sequence of Macrophage-stimulating protein receptor (Homo sapiens) (Q04912 25-304 limits assumed): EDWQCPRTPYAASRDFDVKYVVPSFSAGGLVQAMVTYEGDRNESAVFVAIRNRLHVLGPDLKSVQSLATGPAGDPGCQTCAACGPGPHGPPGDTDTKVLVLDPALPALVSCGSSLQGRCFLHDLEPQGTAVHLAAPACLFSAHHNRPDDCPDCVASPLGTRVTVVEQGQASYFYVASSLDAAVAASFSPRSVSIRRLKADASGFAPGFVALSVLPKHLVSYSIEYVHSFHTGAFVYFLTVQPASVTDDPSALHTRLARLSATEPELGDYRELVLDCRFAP
Sequence of Macrophage-stimulating protein receptor (Homo sapiens) (Q04912 310-1400 limits assumed): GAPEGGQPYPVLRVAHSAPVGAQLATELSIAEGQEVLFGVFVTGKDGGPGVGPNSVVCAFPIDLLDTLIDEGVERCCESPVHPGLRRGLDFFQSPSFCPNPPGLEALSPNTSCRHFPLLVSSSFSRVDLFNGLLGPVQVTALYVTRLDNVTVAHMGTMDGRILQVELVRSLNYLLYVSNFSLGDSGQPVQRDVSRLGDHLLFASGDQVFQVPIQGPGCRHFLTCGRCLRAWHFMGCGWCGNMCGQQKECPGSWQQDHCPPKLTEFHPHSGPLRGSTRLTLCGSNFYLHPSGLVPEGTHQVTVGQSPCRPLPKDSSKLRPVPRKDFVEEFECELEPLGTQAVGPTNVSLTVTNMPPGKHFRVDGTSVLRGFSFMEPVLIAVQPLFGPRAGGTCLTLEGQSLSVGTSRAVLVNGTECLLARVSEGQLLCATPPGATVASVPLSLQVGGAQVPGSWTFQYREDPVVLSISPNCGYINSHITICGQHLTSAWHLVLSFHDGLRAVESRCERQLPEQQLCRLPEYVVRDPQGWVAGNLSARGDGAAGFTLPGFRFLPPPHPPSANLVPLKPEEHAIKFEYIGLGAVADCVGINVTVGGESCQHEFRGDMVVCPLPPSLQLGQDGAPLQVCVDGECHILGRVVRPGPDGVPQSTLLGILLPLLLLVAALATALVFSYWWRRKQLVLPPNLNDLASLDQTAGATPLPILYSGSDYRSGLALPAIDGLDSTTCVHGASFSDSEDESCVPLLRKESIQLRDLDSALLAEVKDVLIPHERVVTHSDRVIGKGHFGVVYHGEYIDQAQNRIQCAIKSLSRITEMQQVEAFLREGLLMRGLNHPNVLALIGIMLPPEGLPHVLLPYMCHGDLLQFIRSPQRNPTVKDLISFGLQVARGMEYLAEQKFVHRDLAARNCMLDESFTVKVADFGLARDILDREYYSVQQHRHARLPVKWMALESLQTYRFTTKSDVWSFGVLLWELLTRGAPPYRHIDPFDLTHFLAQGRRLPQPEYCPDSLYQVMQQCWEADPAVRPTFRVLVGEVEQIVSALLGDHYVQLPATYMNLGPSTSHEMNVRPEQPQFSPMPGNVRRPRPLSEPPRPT

[5] = molecular target: Macrophage-stimulating protein receptor (Homo sapiens) (UniProt Q04912); conditions: at 10 µM
[6] = molecular target: Proto-oncogene tyrosine-protein kinase ROS (Homo sapiens) (UniProt P08922); conditions: at 1 µM
[7] = molecular target: Proto-oncogene tyrosine-protein kinase ROS (Homo sapiens) (UniProt P08922); conditions: at 10 µM
[8] = molecular target: T1, Tyrosine-protein kinase receptor TYRO3 (Homo sapiens) (UniProt Q06418); conditions: at 1 µM
T1 sequence (whole entry): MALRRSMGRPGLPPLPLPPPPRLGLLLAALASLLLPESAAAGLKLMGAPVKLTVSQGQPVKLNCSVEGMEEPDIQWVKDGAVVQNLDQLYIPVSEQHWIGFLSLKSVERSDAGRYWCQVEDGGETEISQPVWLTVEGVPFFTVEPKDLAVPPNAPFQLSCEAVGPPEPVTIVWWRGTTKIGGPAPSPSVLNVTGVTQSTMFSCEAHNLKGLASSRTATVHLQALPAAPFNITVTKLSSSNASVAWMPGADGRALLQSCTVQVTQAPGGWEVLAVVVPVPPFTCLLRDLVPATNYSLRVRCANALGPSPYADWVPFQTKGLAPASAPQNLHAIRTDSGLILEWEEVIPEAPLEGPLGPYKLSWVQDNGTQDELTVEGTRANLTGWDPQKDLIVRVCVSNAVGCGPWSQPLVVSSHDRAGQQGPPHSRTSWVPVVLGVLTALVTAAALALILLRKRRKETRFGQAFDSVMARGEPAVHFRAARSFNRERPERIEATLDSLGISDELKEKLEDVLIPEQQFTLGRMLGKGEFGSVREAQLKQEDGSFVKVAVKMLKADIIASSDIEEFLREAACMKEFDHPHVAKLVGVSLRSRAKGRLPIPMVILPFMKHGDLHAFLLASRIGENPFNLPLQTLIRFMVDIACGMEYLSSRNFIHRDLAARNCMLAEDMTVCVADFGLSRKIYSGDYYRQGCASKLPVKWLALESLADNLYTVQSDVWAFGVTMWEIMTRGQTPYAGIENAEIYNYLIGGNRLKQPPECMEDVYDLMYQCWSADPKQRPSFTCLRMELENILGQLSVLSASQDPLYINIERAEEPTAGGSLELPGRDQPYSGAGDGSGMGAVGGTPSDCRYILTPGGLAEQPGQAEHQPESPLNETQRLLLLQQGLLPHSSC

[9] = molecular target: T1, Tyrosine-protein kinase receptor TYRO3 (Homo sapiens); conditions: at 10 µM
[10] = molecular target: Proto-oncogene tyrosine-protein kinase receptor Ret (Homo sapiens) (UniProt P07949); conditions: at 10 µM

Sequence of Rho-associated protein kinase 2 (Homo sapiens) (O75116 whole entry, looked up): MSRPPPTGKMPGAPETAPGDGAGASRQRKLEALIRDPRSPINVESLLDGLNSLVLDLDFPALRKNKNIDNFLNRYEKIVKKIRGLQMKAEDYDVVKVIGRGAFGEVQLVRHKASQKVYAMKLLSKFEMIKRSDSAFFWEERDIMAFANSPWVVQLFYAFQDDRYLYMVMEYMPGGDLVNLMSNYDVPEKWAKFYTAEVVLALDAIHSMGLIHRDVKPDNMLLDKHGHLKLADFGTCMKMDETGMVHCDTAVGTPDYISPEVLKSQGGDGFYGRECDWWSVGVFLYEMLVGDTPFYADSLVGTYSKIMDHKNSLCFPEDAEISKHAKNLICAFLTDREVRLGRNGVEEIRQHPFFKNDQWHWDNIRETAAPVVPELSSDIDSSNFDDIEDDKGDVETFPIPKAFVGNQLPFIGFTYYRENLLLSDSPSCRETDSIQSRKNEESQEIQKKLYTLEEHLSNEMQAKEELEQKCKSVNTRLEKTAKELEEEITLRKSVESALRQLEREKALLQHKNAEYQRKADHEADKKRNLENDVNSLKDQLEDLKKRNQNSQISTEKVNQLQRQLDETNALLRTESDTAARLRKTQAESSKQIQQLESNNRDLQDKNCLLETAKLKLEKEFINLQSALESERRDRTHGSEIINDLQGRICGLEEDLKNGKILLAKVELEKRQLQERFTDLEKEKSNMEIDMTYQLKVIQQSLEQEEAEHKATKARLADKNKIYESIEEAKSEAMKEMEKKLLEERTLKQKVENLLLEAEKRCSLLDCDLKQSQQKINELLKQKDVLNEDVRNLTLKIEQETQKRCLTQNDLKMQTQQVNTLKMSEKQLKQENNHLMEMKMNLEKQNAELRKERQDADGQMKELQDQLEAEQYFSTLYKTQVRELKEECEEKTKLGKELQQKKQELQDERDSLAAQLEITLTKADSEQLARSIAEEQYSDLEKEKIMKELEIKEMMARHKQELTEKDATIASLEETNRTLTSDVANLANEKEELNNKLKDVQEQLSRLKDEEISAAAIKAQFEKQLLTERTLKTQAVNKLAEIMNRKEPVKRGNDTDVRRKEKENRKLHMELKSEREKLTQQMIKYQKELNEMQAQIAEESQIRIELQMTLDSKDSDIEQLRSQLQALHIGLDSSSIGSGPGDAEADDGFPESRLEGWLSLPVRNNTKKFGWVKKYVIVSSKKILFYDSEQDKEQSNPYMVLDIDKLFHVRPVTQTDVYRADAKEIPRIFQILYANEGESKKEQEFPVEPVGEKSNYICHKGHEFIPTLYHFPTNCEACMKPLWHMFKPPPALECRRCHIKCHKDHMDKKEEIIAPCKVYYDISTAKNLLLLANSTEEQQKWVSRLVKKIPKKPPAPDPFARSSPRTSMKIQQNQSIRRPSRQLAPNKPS

## N#C/C(=C\c1ccc(O)c(O)c1)C(=O)NCc1ccccc1
[1]
  residual activity: 103%
[2]
  residual activity: 78%

## CCCC(=O)Oc1ccc2[nH]c(C(=O)c3cc4ccccc4[nH]3)cc2c1
[1]
  residual activity: 93%
[2]
  residual activity: 83%
[3]
  residual activity: 94%
[4]
  residual activity: 102%
[5]
  residual activity: 74%
[6]
  residual activity: 86%
[7]
  residual activity: 90%
[8]
  residual activity: 92%
[9]
  residual activity: 98%

## O=C(NC(NC(=S)Nc1ccc(F)c([N+](=O)[O-])c1)C(Cl)(Cl)Cl)C(c1ccccc1)c1ccccc1 (stereo unspecified)
[1]
  residual activity: 99%
[2]
  residual activity: 102%
[4]
  residual activity: 88%
[5]
  residual activity: 93%
[6]
  residual activity: 103%
[7]
  residual activity: 94%

## Nc1ncnc2c1c(-c1ccc(Oc3ccccc3)cc1)cn2C1CCCC1
[1]
  residual activity: 90%
[2]
  residual activity: 70%
[3]
  residual activity: 0%
[10]
  residual activity: -1%
[4]
  residual activity: 92%
[5]
  residual activity: 55%
[6]
  residual activity: 88%
[7]
  residual activity: 82%
[8]
  residual activity: 59%
[9]
  residual activity: 14%

## Nc1ncnc2c1cnn2-c1ccccc1
[1]
  residual activity: 92%
[2]
  residual activity: 66%
[3]
  residual activity: 101%
[10]
  residual activity: 91%
[5]
  residual activity: 80%
[8]
  residual activity: 90%
[9]
  residual activity: 93%

## CC(C)(C)n1nc(Cc2cccc3ccccc23)c2c(N)ncnc21
[1]
  residual activity: 104%
[2]
  residual activity: 77%
[3]
  residual activity: 11%
[10]
  residual activity: 1%
[4]
  residual activity: 110%
[5]
  residual activity: 77%
[6]
  residual activity: 96%
[7]
  residual activity: 94%
[8]
  residual activity: 87%
[9]
  residual activity: 73%

## c1ccc(-c2cnc(Nc3ccc(OCCN4CCCC4)cc3)s2)cc1
[1]
  residual activity: 110%
[2]
  residual activity: 81%
[10]
  residual activity: 37%
[7]
  residual activity: 80%

## O=c1cc(N2CCOCC2)oc2c(-c3ccccc3)cccc12
[1]
  residual activity: 100%
[2]
  residual activity: 73%
[4]
  residual activity: 64%
[5]
  residual activity: 65%

## NC(=O)Nc1sc(-c2ccc(F)cc2)cc1C(N)=O
[1]
  residual activity: 89%
[2]
  residual activity: 53%
[3]
  residual activity: 30%
[10]
  residual activity: 1%
[4]
  residual activity: 73%
[5]
  residual activity: 56%
[6]
  residual activity: 91%
[7]
  residual activity: 94%
[8]
  residual activity: 91%
[9]
  residual activity: 41%

## CCN1/C(=C/C(C)=O)Sc2ccc(OC)cc21
[1]
  residual activity: 78%
[2]
  residual activity: 73%

## CCCCc1c(-c2ccc(O)cc2)[nH]c2nccnc12
[1]
  residual activity: 96%
[2]
  residual activity: 94%
[3]
  residual activity: 45%
[10]
  residual activity: 48%
[6]
  residual activity: 93%
[7]
  residual activity: 82%
[8]
  residual activity: 100%
[9]
  residual activity: 99%

## Nc1ncnc2[nH]nc(Nc3ccc(F)cc3)c12
[1]
  residual activity: 104%
[2]
  residual activity: 91%
[3]
  residual activity: 72%
[10]
  residual activity: 18%
[5]
  residual activity: 67%
[6]
  residual activity: 104%
[7]
  residual activity: 95%
[8]
  residual activity: 104%
[9]
  residual activity: 50%

## O=C1Nc2ccc(Cl)cc2/C1=C/c1cc(Cl)c(O)c(Cl)c1
[1]
  residual activity: 96%
[2]
  residual activity: 65%
[3]
  residual activity: 91%
[10]
  residual activity: 77%
[4]
  residual activity: 61%
[5]
  residual activity: 57%
[6]
  residual activity: 92%
[7]
  residual activity: 90%
[8]
  residual activity: 71%
[9]
  residual activity: 57%

## COc1ccc(Cl)cc1NC(=O)Nc1cc(C)nc2ccccc12
[1]
  residual activity: 96%
[2]
  residual activity: 79%
[3]
  residual activity: 93%
[10]
  residual activity: 87%
[6]
  residual activity: 96%
[7]
  residual activity: 92%

## Cn1sc(=O)n(Cc2ccccc2)c1=O
[1]
  residual activity: 91%
[2]
  residual activity: 83%
[3]
  residual activity: 94%
[10]
  residual activity: 94%
[4]
  residual activity: 81%
[5]
  residual activity: 75%
[6]
  residual activity: 79%
[7]
  residual activity: 80%

## O=S(=O)(c1cccc2cnccc12)N1CCCNCC1
[1]
  residual activity: 25%
[2]
  residual activity: 4%
[3]
  residual activity: 53%
[10]
  residual activity: 39%
[9]
  residual activity: 123%

## O=C1C(Cl)=C(N2C(=O)CCC2=O)C(=O)c2ccccc21
[1]
  residual activity: 45%
[2]
  residual activity: 16%
[3]
  residual activity: 102%
[10]
  residual activity: 86%
[4]
  residual activity: 92%
[5]
  residual activity: 81%
[6]
  residual activity: 101%
[7]
  residual activity: 97%

## CC(C)(C)c1nc2c3ccc(F)cc3c3c(=O)[nH]ccc3c2[nH]1
[1]
  residual activity: 57%
[2]
  residual activity: 58%
[3]
  residual activity: 18%
[10]
  residual activity: 36%
[8]
  residual activity: 75%

## Cn1c2ccccc2c2c3c(c4c5ccccc5n(CCC#N)c4c21)CNC3=O
[1]
  residual activity: 43%
[2]
  residual activity: 31%
[3]
  residual activity: -1%
[10]
  residual activity: 1%
[6]
  residual activity: 1%
[7]
  residual activity: 3%

## O=C(CCCc1ccc(-c2ccccc2F)cc1)Nc1ccc(O)cc1
[1]
  residual activity: 106%
[2]
  residual activity: 96%
[3]
  residual activity: 91%
[10]
  residual activity: 86%
[4]
  residual activity: 85%
[5]
  residual activity: 92%
[6]
  residual activity: 103%
[7]
  residual activity: 100%
[8]
  residual activity: 102%
[9]
  residual activity: 102%

## CC(C)[C@H](CO)Nc1nc(Nc2cc(N)cc(Cl)c2)c2ncn(C(C)C)c2n1
[1]
  residual activity: 91%
[2]
  residual activity: 52%
[3]
  residual activity: 83%
[10]
  residual activity: 21%
[4]
  residual activity: 96%
[5]
  residual activity: 62%
[8]
  residual activity: 84%
[9]
  residual activity: 53%

## Nc1nc(Nc2ccc(S(N)(=O)=O)cc2)nn1C(=O)c1c(F)cccc1F
[1]
  residual activity: 16%
[2]
  residual activity: 3%
[4]
  residual activity: 81%
[5]
  residual activity: 33%
[6]
  residual activity: 101%
[7]
  residual activity: 82%
[8]
  residual activity: 81%
[9]
  residual activity: 28%

## COc1cc2ncnc(Nc3cccc(Cl)c3)c2cc1OC
[1]
  residual activity: 103%
[2]
  residual activity: 87%
[3]
  residual activity: 39%
[10]
  residual activity: 6%
[4]
  residual activity: 116%
[5]
  residual activity: 83%
[6]
  residual activity: 100%
[7]
  residual activity: 105%
[8]
  residual activity: 62%
[9]
  residual activity: 15%

## CSc1nc(-c2ccc(F)cc2)c(-c2ccnc(NC(C)c3ccccc3)c2)[nH]1 (stereo unspecified)
[1]
  residual activity: 101%
[2]
  residual activity: 96%
[3]
  residual activity: 66%
[10]
  residual activity: 28%
[4]
  residual activity: 98%
[5]
  residual activity: 83%
[8]
  residual activity: 100%
[9]
  residual activity: 99%

## O=C(c1cc2cc(O)ccc2[nH]1)c1cc2cc(O)ccc2[nH]1
[1]
  residual activity: 67%
[2]
  residual activity: 24%
[3]
  residual activity: 8%
[10]
  residual activity: 0%
[4]
  residual activity: 80%
[5]
  residual activity: 33%
[8]
  residual activity: 39%
[9]
  residual activity: 2%
